# PubChem BioAssay AID1851 (National Center for Advancing Translational Sciences (NCATS), 2009)
# Several values for one entry are separate records, joined by “and”; a condition that tells them apart may be missing. Equal values may be shown once. Out of some 16,000 compounds screened, about 4,000 (25%) were called active. Inconclusive results (about 26%) are left out. Not all results are given here. A number with no mark means an inactive call. The call rests on the fitted dose curve; in most records, active means well fitted curve in the direction sought with a large enough effect; inconclusive means small, poorly fitted or top-dose-only effect, or effect the other way; inactive means no such curve, though single readings can be large or run the other way.
# Target: Cytochrome P450 2C9 (Homo sapiens) (UniProt P11712)
# Test: Cytochrome panel assay with activity outcomes
# Conditions: recombinant CYP, pro-luciferin dealkylation, luminescence, p450-cyp2c9; series mostly up to 57.1 µM
# On the % scale 0 is the no-effect control and ±100 the full control effect.
# Cytochrome P450 2C9 (Homo sapiens), sequence (P11712 whole entry, looked up): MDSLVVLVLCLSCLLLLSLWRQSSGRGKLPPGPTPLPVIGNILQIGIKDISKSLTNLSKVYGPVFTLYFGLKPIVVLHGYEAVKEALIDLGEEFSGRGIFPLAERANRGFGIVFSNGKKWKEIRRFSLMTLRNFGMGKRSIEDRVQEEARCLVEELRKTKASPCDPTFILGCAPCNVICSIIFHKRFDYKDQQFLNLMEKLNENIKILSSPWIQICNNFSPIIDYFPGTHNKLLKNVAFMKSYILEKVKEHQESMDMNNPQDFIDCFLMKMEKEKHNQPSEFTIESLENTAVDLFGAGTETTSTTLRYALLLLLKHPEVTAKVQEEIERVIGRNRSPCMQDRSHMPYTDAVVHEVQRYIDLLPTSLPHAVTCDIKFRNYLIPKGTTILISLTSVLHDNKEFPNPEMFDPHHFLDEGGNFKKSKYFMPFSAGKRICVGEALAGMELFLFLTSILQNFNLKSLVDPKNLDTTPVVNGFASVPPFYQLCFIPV
Compound,"activity, negative = inhibition",AC50
CCC(CC)C(=O)Nc1ccc(C)c(O)c1,–,3.16 µM (active)
N[C@H](C(=O)O)c1cccc(O)c1,–,inactive
O=C(CN1C(=O)c2ccccc2C1=O)NC1(C(=O)O)CCCC1,4.07% [at 11.4 µM],–
CCOC(=O)c1nn(-c2ccccc2)c(-c2ccccc2)c1C(=O)c1ccccc1,–,10 µM (active)
Cn1cnc([N+](=O)[O-])c1Sc1nc(N)nc2c1ncn2Cc1ccccc1,4.6% [at 11.4 µM],–
O=C(Nc1cccc(F)c1)/C(=C\c1ccco1)NC(=O)c1cccs1,–,31.6 µM (active)
CC(C)C(C(=O)O)N1C(=O)/C(=C/C=C/c2ccco2)SC1=S (stereo not drawn),–,6.31 µM (active)
COc1ccc(-n2c(=O)c(-c3cc(F)cc(F)c3)nc3cncnc32)cc1,–,inactive
CO[C@H]1COC(=O)[C@H](C)COC(=O)[C@@H](Cc2ccccc2)NC(=O)C/C=C\[C@H]1C,-8.74% [at 11.4 µM],–
O=C1CC(=Nc2ccccc2)NN1c1ccccc1,–,2.82 µM (active)
CC(C)(C)Cn1nc(-c2ccc(Cl)cc2)c2c(N)ncnc21,–,inactive
N#CC(C#N)=NNc1ccc2cn[nH]c2c1,–,2.51 µM (active)
COCn1c2ccccc2c2nnc(C(C)=O)nc21,13.8% [at 11.4 µM] and -8.55% [at 11.4 µM],–
CCc1ccc(N2CC(C(=O)N/N=C/c3cccc([N+](=O)[O-])c3)CC2=O)cc1 (stereo not drawn),–,3.55 µM (active)
Nc1c2c(nc3ccccc13)CCCC2,–,inactive
COCCn1c(=O)c(-c2cc(F)cc(F)c2)nc2cnc(N3CCOCC3)nc21,–,inactive
CN=C(N)/N=C(\N)Nc1cc2ccccc2c2ccccc12,-14.6% [at 11.4 µM],–
COC(=O)C/C=C\[C@@H](C)[C@@H](/C=N\O[C@@H](C)c1cn([C@H]2COC[C@H]2O)nn1)NS(=O)(=O)c1ccc(C)cc1,16% [at 11.4 µM],–
C[C@@H]1O[C@@H](n2cc(F)c(=O)[nH]c2=O)[C@H](O)[C@@H]1O,–,inactive
CC(=O)NCCNc1cc(-c2ccccc2C(F)(F)F)ncn1,-3.9% [at 2.29 µM],–
CCCCNc1ccc(C(=O)OCCOCCOCCOCCOCCOCCOCCOCCOCCOC)cc1,–,inactive
c1ccc(CN2c3ccccc3-c3nc4ccccc4n3C2c2ccccn2)cc1 (stereo not drawn),–,7.94 µM (active)
COc1ccc2[nH]cc(CCNc3cc(-c4ccoc4)ncn3)c2c1,-23.3% [at 2.29 µM],–
Cc1ccc(C)c(NC(=O)NCc2ccc(Cl)cc2)c1,-2.65% [at 11.4 µM],–
CC(C)NC[C@@H](O)COc1ccc(COCCOC(C)C)cc1,–,inactive
Cc1ccc(NC(=S)Nc2nc(CC(=O)Nc3ccccc3)cs2)cc1,–,2.82 µM (active)

Compound,"activity, negative = inhibition",AC50
Cc1noc(C)c1-c1nccc(NCCN2CCOCC2)n1,3.29% [at 2.29 µM],–
CN1c2ccccc2C(O)=C(C(=O)Nc2ccccc2)S1(=O)=O,–,2.82 µM (active)
COC(=O)c1cc(-c2ccccc2)sc1NC(=O)CN1C(=O)c2ccccc2C1=O,–,2.82 µM (active)
COc1cc(C(=O)NCCC(=O)NCc2ccc3c(c2)OCO3)cc(OC)c1OC,–,inactive
CCOC(=O)[C@@]12C[C@@H]1/C(=N/O)c1ccccc1O2,–,inactive
N#Cc1c(N2CCN(C(=O)c3ccccc3Cl)CC2)nc(-c2ccccc2)c2c1CCCC2,–,2.51 µM (active)
COc1ccc(Nc2nnc(-c3ccc(N4CCOCC4)c([N+](=O)[O-])c3)c3ccccc23)cc1,–,3.16 µM (active)
O=C(c1ccco1)N1CCC[C@@]2(CCN(c3ccccc3)C2)C1,–,inactive
COc1ccc(COC(=O)N/N=C2/C[C@@H](O)[C@@H](O)[C@@H]3[C@@H]4C(=O)N(C(C)(C)C)C(=O)[C@H]4CC[C@H]23)cc1,20.6% [at 11.4 µM],–
CN(C)Cc1c[nH]c2nc[nH]c(=O)c12,4.29% [at 11.4 µM],–
Clc1cccc(Nc2ncnc3ccc(Br)cc23)c1,–,14.1 µM (active)
CC(C)(C)C(=O)Nc1nnc(SCC(=O)NCc2cccs2)s1,–,inactive
CCOC(=O)c1cnc(SCCc2ccccc2)nc1N,–,11.2 µM (active)
CC(C)CN1CCCC2(CCN(C(=O)c3cnccn3)CC2)C1,–,inactive
O=C(Nc1ccccc1)N1CCCC(c2nc(-c3ccc(F)cc3)no2)C1 (stereo not drawn),–,14.1 µM (active)
COc1ccc(CN(C(=O)Cc2cccs2)C(C(=O)NC2CCCC2)c2ccncc2)cc1 (stereo not drawn),–,5.01 µM (active)
Cc1ccc(CSc2nc3c(c(SCC(=O)O)n2)CCCC3)cc1,–,5.62 µM (active)
FC(F)(F)c1ccccc1-c1nccc(NCc2cccs2)n1,-24.4% [at 2.29 µM],–
COn1c(SCc2cccc(Cl)c2)nc2ccccc2c1=O,–,1.78 µM (active)
CC(=O)NCCNc1ncnc2ccc(-c3ccccc3C#N)cc12,-2.36% [at 2.29 µM],–
O=C(O)CCC(=O)Nc1ccc(C(=O)N2CCCCC2)cc1,–,inactive
Cc1ccccc1Cn1nc(C)c(NC(=O)c2sc3ccccc3c2Cl)c1C,–,7.08 µM (active)
CC(C)NC(=O)N1CCC2(CC1)CCN(C(=O)c1ccncc1)CC2,–,inactive
CCCCCOc1ccc(NC(=O)C(=O)NCCC2=CCCCC2)cc1,–,inactive
COCCNC(=O)CSc1nc2ccc(N3CCOCC3)cc2c(=O)n1Cc1ccc(OC)cc1,–,5.62 µM (active)
COc1ccc2nc(NCN3C(=O)c4ccccc4C3=O)sc2c1,-14.8% [at 11.4 µM],–

Compound,"activity, negative = inhibition",AC50
COc1ccc(NC(=O)N2CC3(CCN(C(=O)c4cccn4C)CC3)C2)cc1,–,inactive
Cc1cc(O)c(-c2cc(O)c(C)cc2O)cc1O,–,1.26 µM (active)
COc1ccc2[nH]cc(C=O)c2c1,–,inactive
CO/N=C(/C)CCC(=O)OC[C@@H]1O[C@H](C#Cc2ccccc2)C=C[C@@H]1Oc1ccc(C)cc1,-2.9% [at 11.4 µM],–
Cc1ccc(-c2cc(C(=O)NCc3ccco3)c3ccccc3n2)s1,–,3.98 µM (active)
Cc1cc(C)c2cc(CN(Cc3nnnn3Cc3ccc(F)cc3)C3CCCC3)c(=O)[nH]c2c1,–,7.08 µM (active)
O=[N+]([O-])c1ccc(Nc2nc3ccccc3s2)cc1,–,1.26 µM (active)
c1csc(CNc2cc(-c3ccoc3)ncn2)c1,-7.77% [at 2.29 µM],–
CC(=O)N(C)c1nnc(-c2cnccn2)s1,–,inactive
C=C[C@]1(C)C[C@H](OC(=O)CO)[C@]2(C)C3C(=O)CC[C@]3(CC[C@H]2C)[C@H](C)[C@H]1O (stereo partly drawn),4.64% [at 11.4 µM],–
CNc1ncnc2ccc(-c3ccccc3CN(C)C)cc12,-7.28% [at 2.29 µM],–
O=c1ccc(-c2ccccc2)n[nH]1,6.17% [at 11.4 µM],–
N[C@H](C(=O)O)[C@H](N)C(=O)O,17.2% [at 11.4 µM],–
COc1ccccc1CNc1ncncc1-c1ccccc1Cl,-27.8% [at 2.29 µM],–
CCCC1(C(=O)OC)C=C2C(=C(c3ccccc3)C(=O)C2C)CN1 (stereo not drawn),–,5.01 µM (active)
O=S(=O)(/N=C(/Nc1ccccn1)c1ccccc1)c1ccccc1,–,inactive
C=CCSc1nc2ccccc2n1C(=O)/C=C/c1cc(OC)c(OC)c(OC)c1,–,7.94 µM (active)
C/C(CCc1ccc2c(c1)OCO2)=N\N=C1\NC(=O)CC(C(=O)Nc2ccccc2)S1 (stereo not drawn),–,7.94 µM (active)
S[C@@H]1CCCN(Cc2ccccc2)C1,-2.17% [at 11.4 µM],–
CCSC[C@@H](N)C(=O)O,4.58% [at 11.4 µM],–
COC(=O)[C@@]1(Cc2ccc(F)cc2)[C@H]2c3cc(C(=O)N4CCCC4)n(CCc4c[nH]c5ccccc45)c3C[C@H]2CN1C(=O)c1ccccc1,–,2.51 µM (active)
CC(C)CN(C)c1nc(N)c(C(=O)N=C(N)N)nc1Cl,–,inactive
COC(=O)[C@@H]1O[C@@H](c2c(OC)c(OC)c(C)c(OC)c2OC)[C@H](C)[C@@H](O)[C@@H]1C,14.6% [at 11.4 µM],–
O=S(=O)(c1ccccc1)N1CCCC1c1nc2ccccc2s1 (stereo not drawn),–,12.6 µM (active)
COc1cc(OC)c2c(c1)C(=O)c1cc(OC)cc(OC)c1C2=O,–,inactive
O=c1c(-c2nnc(SCc3ccc(Cl)cc3Cl)o2)cccn1Cc1ccccc1,–,11.2 µM (active)
